Source: PubChem BioAssay (National Center for Advancing Translational Sciences (NCATS))
Sampled rows, rich in hits. Any-hit rate of the full collection: about 6.5%.
HCMV antiviral – inhibitors of human cytomegalovirus. 4.5% of 410,000 active. HFF cells, HCMV-luciferase reporter, 72 h; hits give low values. activity change, negative = inhibition, % at 57.5 µM; in the data active = activity change below about -60%; inconclusive = no clear call, values can overlap the other calls; inactive = above about -39%
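Two compound doses tested in HFFs infected with HCMV-luciferase, MOI 1 PFU/cell, 72 h at 37C. Lysate luminescence read with OneGlo; data normalized against buffer-only and 10uM Salinomycin inhibitor controls.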
FMDV inh – blocks foot and mouth disease virus. FMDV antiviral cell-based qHTS. Potency, µM (doses to about 57.9 µM), inactives show top-dose activity change, negative = inhibition, most hits filed as inhibitors. 1.2% of 410,000 active; calls by dose curve; tested in HEK293T cells; also: read-out not given here; potency is read from the fitted curve at half-maximal effect; nearly all actives have a fitted effect of over 45% in size
Lassa entry inh – blocks Lassa virus binding to or entry into cells; Potency, µM (top dose mostly 37.9 µM), for inactives: at the highest dose activity change, negative = inhibition, hits mostly inhibitors; Lassa virus pseudotype entry inhibition, cell reporter; 1.2% of 300,000 active; calls by dose curve; tested in HEK293 cells; also: potency is read from the fitted curve at half-maximal effect; nearly all actives have a fitted effect of over 50% in size
Vaccinia mCherry – vaccinia inhibition (mCherry reporter) | AID 720579 | 0.63% of 310,000 active | Potency, µM (titrated, usually from 36.5 µM), without a hit: at the top dose activity change, negative = inhibition, actives largely listed as inhibitors | Vaccinia virus mCherry reporter infection, fluorescence; calls by dose curve; tested in A549 cells; also: potency is read from the fitted curve at half-maximal effect; nearly all actives have a fitted effect of over 35% in size
VACV Venus inh – vaccinia inhibition (Venus reporter); Vaccinia virus Venus reporter expression, fluorescence; Potency, µM (series often up to 36.5 µM), without a hit: top-dose activity change, negative = inhibition, most hits filed as inhibitors; 0.46% of 330,000 active; calls by dose curve; tested in A549 cells; also: potency is read from the fitted curve at half-maximal effect; nearly all actives have a fitted effect of over 30% in size
MARV entry inh – Marburg virus entry inhibition. Marburg virus pseudotyped entry inhibition, cell reporter. Potency, µM (top dose mostly 37.8 µM), inactives show top-dose activity change, negative = inhibition, usual class: inhibitors. 1.8% of 300,000 active. AID 540276; calls by dose curve; tested in HEK293 cells; also: potency is read from the fitted curve at half-maximal effect
Starred values were filed as active, the others as inactive; [ ] = another dose, or the depositor's remark. % is scaled to controls: 0 for no effect and ±100 for the full control effect.

For Cc1nn2c3c(cnc2c1-c1ccc(Cl)cc1)C(=O)CC(c1ccc(C(C)C)cc1)C3 (stereo not drawn) the results were HCMV antiviral -15, FMDV inh 0%, Lassa entry inh 17%[46.1 µM], Vaccinia mCherry -10%, VACV Venus inh -1% and MARV entry inh 0%[46.1 µM].
For Cc1c(C)c2cc(Cl)c(O)c(CN3CCC[C@@H](C)C3)c2oc1=O the results were MARV entry inh 0%.
For COC(=O)c1cccc(CN2C(=O)C(C)Sc3ccc(C(C)=O)cc32)c1 (stereo not drawn) the results were HCMV antiviral 35, FMDV inh -4%, Vaccinia mCherry -10% and VACV Venus inh -3%.
`Cc1ccc(F)cc1NC(=O)CSc1nc(-c2cccs2)cc(C(F)(F)F)n1` gave HCMV antiviral -76*, FMDV inh -22%, Lassa entry inh 4%[46.1 µM], Vaccinia mCherry -18%, VACV Venus inh -21% and MARV entry inh 4%[46.1 µM].
CCCOc1ccc(/C=N/Nc2ccccc2[N+](=O)[O-])c(O)c1 was read as HCMV antiviral inconclusive, FMDV inh 11µM*, Lassa entry inh 2.8µM*, Vaccinia mCherry -14%, VACV Venus inh -2% and MARV entry inh 4.5µM*.
For CC(=O)N1CCCc2cc(S(=O)(=O)N3CCCC(C(=O)Nc4ccc(C)c(F)c4)C3)ccc21 (stereo not drawn) the results were HCMV antiviral -38, FMDV inh inconclusive, Lassa entry inh -25%[46.1 µM], Vaccinia mCherry -11% and VACV Venus inh -16%.
O=[N+]([O-])c1cc2ccccc2c(O)c1O was read as HCMV antiviral -100*, FMDV inh 0%, Vaccinia mCherry inconclusive and VACV Venus inh 1%.
CC1CCN(C(=O)CCCOc2ccc(Cl)cc2)CC1 was read as HCMV antiviral inconclusive, FMDV inh 21%, Lassa entry inh -23%, Vaccinia mCherry -22%, VACV Venus inh -19% and MARV entry inh 2%.
CN(C)c1ccc(/C=C/c2cc(Cl)nc3ccccc23)cc1 was read as Vaccinia mCherry inactive and VACV Venus inh -17%.
`O=C(Nc1ccc2nc(SCC(=O)N3CCOCC3)sc2c1)c1ccc(Cl)cc1` gave HCMV antiviral -74*, FMDV inh 20µM*, Lassa entry inh inconclusive, Vaccinia mCherry inconclusive, VACV Venus inh inconclusive and MARV entry inh inconclusive.
`CCOC(=O)CSC1=NC(=O)/C(=C\c2ccc(OC(C)=O)cc2)S1` gave HCMV antiviral 113, FMDV inh 22%, Lassa entry inh inconclusive and MARV entry inh 8.2µM*.
Screening Cn1cnc(C(=O)NCc2ccc(CNC(=O)OC(C)(C)C)cc2)c1C(=O)NCc1ccc(CNC(=O)OC(C)(C)C)cc1 returned HCMV antiviral inconclusive, FMDV inh 16µM*, Vaccinia mCherry inconclusive and VACV Venus inh inconclusive.
Screening COc1ccc(NC(=O)c2ccc(Cl)c(S(=O)(=O)N3CCc4ccccc4C3)c2)cn1 returned HCMV antiviral -104*, FMDV inh 20µM*, Lassa entry inh inconclusive and MARV entry inh inconclusive.
For CC(C)C(=O)OCc1cc(=O)n2nc(C3CC3)sc2n1 the results were HCMV antiviral -6, FMDV inh 15%, Lassa entry inh 3%[46.1 µM], Vaccinia mCherry -7% and VACV Venus inh -6%.
Screening Cc1ccc(C)c(N2CCN(C(=O)CCc3c(C)nn(-c4ccc(N5CCCC5)nn4)c3C)CC2)c1 returned HCMV antiviral -63*, FMDV inh inconclusive, Lassa entry inh inconclusive, Vaccinia mCherry -26% and VACV Venus inh -23%.
COc1ccc(Cl)c(-c2cc(C(=O)Nc3ccc(C)c(NS(C)(=O)=O)c3)[nH]n2)c1 was read as HCMV antiviral -40, FMDV inh inconclusive, Vaccinia mCherry -17% and VACV Venus inh inconclusive.
O=C(NCCC1=CCCCC1)c1ccc(Cl)c(S(=O)(=O)N2CCOCC2)c1 was read as HCMV antiviral -66*, FMDV inh inconclusive, Lassa entry inh -21% and MARV entry inh -11%.
O=C1CSc2cc(Cl)ccc2N1 was read as HCMV antiviral -12, FMDV inh -5%, Lassa entry inh 0%[46.1 µM], Vaccinia mCherry -9%, VACV Venus inh -6% and MARV entry inh 0%[46.1 µM].
For O=C(NCCCN1CCN(c2ccccc2F)CC1)c1ccc2nc(Cc3ccccc3)oc2c1 the results were HCMV antiviral -3, FMDV inh inconclusive, Lassa entry inh -20%[46.1 µM], Vaccinia mCherry -25% and VACV Venus inh -29%.
Screening Cc1[nH]c2ccccc2c1C(=O)C(=O)Nc1ccc2c(c1)OCCO2 returned HCMV antiviral 82, FMDV inh 25%, Lassa entry inh 20%[46.1 µM], Vaccinia mCherry -5%, VACV Venus inh -19% and MARV entry inh inconclusive.
`Cc1ccc(Cn2ccn(CC(=O)Nc3ccccc3C(F)(F)F)c(=O)c2=O)cc1` gave HCMV antiviral -26, FMDV inh 0%, Lassa entry inh inconclusive, Vaccinia mCherry -8% and VACV Venus inh -3%.
COc1cccc(/C=N/NC(=O)CNC(=O)C(c2ccccc2)c2ccccc2)c1O was read as HCMV antiviral 17, FMDV inh 39%, Lassa entry inh 10µM*, Vaccinia mCherry 3.5µM*, VACV Venus inh inconclusive and MARV entry inh inconclusive.
Screening COc1ccc(-c2csc(NC(=O)c3ccccc3S(C)(=O)=O)n2)cc1 returned HCMV antiviral inconclusive, FMDV inh 25µM*, Lassa entry inh inconclusive, Vaccinia mCherry inactive, VACV Venus inh -7% and MARV entry inh inconclusive.
CCCCNC(=O)[C@@H]1CC=C[C@@H]2CCN(CCCC)C(=O)[C@@H]21 was read as Vaccinia mCherry -13% and VACV Venus inh -8%.
CCC(CC)c1nnc(NC(=O)c2cccc(S(=O)(=O)N3CCc4ccccc43)c2)s1 was read as HCMV antiviral -39, Lassa entry inh inconclusive, Vaccinia mCherry -13%, VACV Venus inh -10% and MARV entry inh -22%.
For CCOC(=O)c1c(-c2ccc(OC)cc2)csc1NC(=O)CSc1ncnc2sccc12 the results were HCMV antiviral -71*, FMDV inh inconclusive, Lassa entry inh -7% and MARV entry inh -34%.
Screening CCOC(=O)c1c(-c2ccc(-c3ccccc3)cc2)csc1NC(=O)CCN1CCOCC1 returned HCMV antiviral -25, FMDV inh -25%, Lassa entry inh 10µM*, Vaccinia mCherry inconclusive, VACV Venus inh inconclusive and MARV entry inh inconclusive.
`COc1cc(C)c(C)cc1S(=O)(=O)Nc1cccc(-c2ccc(N3CCOCC3)nn2)c1` gave HCMV antiviral 22, FMDV inh 11%, Lassa entry inh -8%[46.1 µM], Vaccinia mCherry inactive and VACV Venus inh -8%.
For Cc1ccc(NC(=O)c2cnn(-c3ccccc3)c2C)cc1C the results were HCMV antiviral -61*, FMDV inh -41%, Lassa entry inh 3.2µM*, Vaccinia mCherry -10%, VACV Venus inh -19% and MARV entry inh inconclusive.
